A selection: hits, their analogues and other compounds. The true share with any hit is near 3.1%.
Tau FP inhib = tau fibrillization inhibition (FP). Potency, µM (titrated, usually from 57.7 µM), for the others: at the highest dose activity, negative = inhibition, most hits filed as inhibitors. K18 P301L tau heparin fibrillization, Alexa594 FP, 6 h. AID 1468. 280,000 tested, 0.39% active; also: nearly all actives have a fitted effect of over 55% in size
Target sequence (P10636 561-689 P618L limits assumed): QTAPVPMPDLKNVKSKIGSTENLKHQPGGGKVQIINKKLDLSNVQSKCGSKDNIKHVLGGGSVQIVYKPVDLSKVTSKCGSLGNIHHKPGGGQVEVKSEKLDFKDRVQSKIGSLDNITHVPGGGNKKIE
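K18 P301L tau (15 uM unlabeled/0.24 uM Alexa 594-labeled, final) + compound + heparin 20 uM final; 100 mM NaOAc pH 7; 6 hr 37 C; ThT 30 uM final added, 1 hr RT; FP ex 555/em 632 nm.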
Tau fluor counter = counter-screen for tau fibril formation inhibitors; tau K18 P301L Alexa594 fluorescence, heparin fibrillization; Potency, µM (doses to about 57.7 µM), for inactives: at the highest dose activity change, negative = decrease; 280,000 tested, 0.93% active; AID 1463; also: nearly all actives have a fitted effect of over 55% in size
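Human tau K18 P301L (15 uM unlabeled, 0.24 uM Alexa 594-labeled) in 100 mM sodium acetate pH 7 with 20 uM heparin, 6 hr at 37 C. ThT 30 uM added, 1 hr ambient; Alexa 594 FP and total fluorescence read at 555/632 nm.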
TRb-SRC2 inh = inhibitors of human thyroid hormone receptor beta-SRC2 interaction. P10828. TRbeta-SRC2 peptide binding, fluorescence polarization; receptor liganded with 1 µM T3. Potency, µM (highest dose often 106 µM), for inactives: at the highest dose activity change, negative = inhibition, actives largely listed as inhibitors. 280,000 tested, 0.065% active. AID 1469;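 also: plate controls were bound peptide for no effect and peptide without receptor for full effect; nearly all actives have a fitted effect of over 50% in size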
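Each compound concentration gave % activity, normalized to unbound and bound Texas Red SRC2 controls, from polarization read after 5 hr ambient incubation with T3-loaded human TRb LBD.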
Tau fibril ThT = tau fibrillization inhibition (ThT binding); P10636; recombinant tau K18 P301L (four-repeat tau fragment), heparin-induced fibrillization, ThT fluorescence; Potency, µM (series often up to 57.4 µM), for the others: at the top dose activity, negative = inhibition, usual class: inhibitors; 270,000 tested, 2.1% active; AID 1460; also: nearly all actives have a fitted effect of over 55% in size
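Recombinant human tau K18 fragment […] carrying P301L, 15 uM unlabeled plus 0.24 uM Alexa 594-labeled, was fibrillized with 20 uM heparin in 100 mM sodium acetate pH 7 for 6 hr at 37 C; 30 uM ThT fluorescence read after 1 hr.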
GoLoco inh red = blocks human Gai1 binding to RGS12 GoLoco peptide, red readout. Gai1:RGS12 GoLoco peptide FP, rhodamine, 10 min. Potency, µM (doses to about 61.6 µM), for inactives: at the highest dose activity, negative = inhibition, usual class: inhibitors. 230,000 tested, 0.44% active; active = well fitted inhibition curve with a large enough effect, not every such curve was filed as active; inactive = no such curve, though single readings can be large or run the other way; also: nearly all actives have a fitted effect of over 30% in size
Target sequence (P63096 whole entry, looked up): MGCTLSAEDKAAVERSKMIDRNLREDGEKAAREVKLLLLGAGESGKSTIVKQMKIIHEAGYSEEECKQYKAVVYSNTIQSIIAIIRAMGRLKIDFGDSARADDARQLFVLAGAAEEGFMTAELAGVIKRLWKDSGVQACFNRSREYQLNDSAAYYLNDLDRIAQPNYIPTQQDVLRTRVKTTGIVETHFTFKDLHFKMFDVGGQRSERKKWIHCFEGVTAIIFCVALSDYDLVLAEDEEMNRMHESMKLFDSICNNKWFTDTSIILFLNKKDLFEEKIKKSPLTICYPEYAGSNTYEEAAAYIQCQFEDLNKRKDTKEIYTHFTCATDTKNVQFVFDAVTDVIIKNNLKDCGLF
TR SRC2 fluor cs = Texas Red fluorescence interference in TRb-SRC2 counter-screen. 280,000 tested, 0.29% active. Potency, µM (highest dose often 106 µM), for inactives: at the top dose fluorescence change, negative = quenching. TRb/SRC2 Texas Red total fluorescence interference; active = well fitted curve in either direction with a large enough effect; inconclusive = small, poorly fitted or top-dose-only effect
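Human TRb ligand-binding domain at 0.6 uM with 20 nM Texas Red SRC2 peptide in Tris buffer containing 1 uM T3 and 5% DMSO, incubated with compound 5 h at ambient temperature. Total fluorescence (555/632 nm) calculated as parallel + 2 × perpendicular.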
The depositor's hits bear a star; ? = inconclusive; nt = no result given; [ ] = remark or other dose. Unless noted, calls follow the shape of the dose curve; as a rule, active = well fitted curve in the direction sought with a large enough effect; inconclusive = small, poorly fitted or top-dose-only effect, or another doubt; inactive = no such curve, though single readings can be large; an effect the other way counts as inactive or inconclusive. Unless noted, % is scaled to controls: 0 for no effect and ±100 for the full control effect; potency is read from the fitted curve at half-maximal effect.

SMILES | Tau FP inhib | Tau fluor counter | TRb-SRC2 inh | Tau fibril ThT | GoLoco inh red | TR SRC2 fluor cs
O=C(CN1C(=O)C2(OCCO2)c2ccccc21)c1ccc(F)cc1 | 2% | -9% | -3% | -2% | 0% | 1%
CC1=CC(C)(C)n2c(O)c(N=N)c3c(C)c(C)cc1c32 | -15% | ? | 13% | 25µM* | 4% | -3%
Nc1nonc1N/N=C/c1c(O)ccc2ccccc12 | 5% | 10µM*[quencher] | 0% | ? | 7% | -4%
O=C(NNc1nc2c(F)cccc2s1)c1cc(=O)c2ccccc2o1 | -9% | ? | 13% | 5µM* | 1% | -8%
COc1ccc(/C=N/OCC(=O)N=Nc2c(O)[nH]c3ccc(Br)cc23)cc1 | ? | ? | -7% | 5µM* | 2% | -1%
Cc1ccc(N2C=Nc3ccc(C)c4nc(C)cc2c34)cc1 | -3% | 1% | 2% | 3% | -5% | 1%
CCOc1cc(C2C(C(=O)N3CCOCC3)=C(C)NC3=C2C(=O)CCC3)ccc1O (stereo not drawn) | -8% | -2% | 2% | -13% | 0% | 3%
CN(C)S(=O)(=O)c1cc(S(=O)(=O)N(C)C)c(Cl)cc1N | -1% | 8% | -17% | 3% | 4% | 0%
COc1cc(/C=C/C(=O)NCc2cccnc2)cc(OC)c1OC | -1% | -2% | -3% | 3% | -1% | -3%
Cc1ccc(NC(=S)NCc2ccccc2)cc1S(=O)(=O)N1CCCCC1 | 20µM* | 13µM*[quencher] | -1% | 5% | -2% | 0%
COc1ccc(C(=O)N/N=C/C(C)c2ccccc2)cc1OC (stereo not drawn) | 6% | -5% | -14% | -7% | -5% | 5%
CCN1C(=O)/C(=c2\sc3nc(=O)c(Cc4ccccc4)nn3c2=O)c2ccccc21 | -17% | -14% | 2% | 20µM* | 6% | 1%
C=CC(C1=CC(=O)C(OC)=CC1=O)c1ccccc1 (stereo not drawn) | 20µM* | 14µM*[quencher] | -6% | 16µM* | -1% | -3%
Oc1ccc(N=Nc2ccc3c(c2)OCCO3)c(O)c1 | 5% | ? | 9% | 3.2µM* | 13% | -3%
Cc1cc(C(=O)N/N=C/c2cc(Cl)cc([N+](=O)[O-])c2O)n[nH]1 | -11% | ? | -6% | 13µM* | 5% | -4%
COC(=O)c1ccc(CSC(=N)N)o1 | -5% | -3% | -1% | ? | -7% | -2%
COc1cc(/C=C2/S/C(=N/S(=O)(=O)c3ccccc3)NC2=O)c([N+](=O)[O-])cc1OC | ? | ? | 4% | 16µM* | 6% | -14%
COc1ccc(CN2CCN(C(C)C)C(CCO)C2)cc1Cn1cncn1 (stereo not drawn) | 0% | 3% | 3% | -2% | -9% | 4%
N#Cc1c(SCc2ccc(Cl)cc2)sc(C(=O)c2ccccc2)c1N | -10% | -26% | 5% | -11% | 9% | 2%
O=Nc1ccc(O)c2ncccc12 | ? | -29% | 8% | ? | 1% | -6%
Cc1ccc(NC2Sc3ccccc3NC2=O)cc1 (stereo not drawn) | ? | -22% | -2% | 16µM* | -18% | 0%
c1coc(CNc2nc(N3CCCCC3)nc3ccccc23)c1 | 2% | -14% | ? | -12% | -16% | 2%
CCOC(=O)c1c(C)[nH]c(N=Nc2ccccc2Cl)c1C | 2% | ? | 8% | 5µM* | 9% | -4%

Screens as filed in PubChem BioAssay.
